Screens: PubChem, National Center for Advancing Translational Sciences (NCATS)
Marburg entry inh: qHTS for inhibitors of binding or entry into cells for Marburg Virus; AID 540276, 2011; Marburg virus pseudotyped entry inhibition, cell reporter; 300,000 compounds, 1.8% hits; Potency, µM (top dose mostly 37.8 µM), hits mostly inhibitors; calls by dose curve; tested in HEK293 cells
LASV entry inh: qHTS for Inhibitors of binding or entry into cells for Lassa Virus; AID 540256, 2011; Potency, µM (series often up to 37.9 µM), usual class: inhibitors; Lassa virus pseudotype entry inhibition, cell reporter; 300,000 compounds, 1.2% hits; calls by dose curve; tested in HEK293 cells; note: nearly all actives have a fitted effect of over 50% in size
FMDV inh: High Throughput Screening for Foot and Mouth Disease Virus Antivirals. Potency, µM (top dose mostly 57.9 µM), usual class: inhibitors. 410,000 compounds, 1.2% hits. FMDV antiviral cell-based qHTS. AID 1159524, 2015; calls by dose curve; tested in HEK293T cells; note: read-out not given here; nearly all actives have a fitted effect of over 45% in size
HCV inhibitor: qHTS Assay for Inhibitors of Hepatitis C Virus (HCV). Huh7.5.1 HCVcc-Cre infection, luciferase reporter, 44 h. Potency, µM (doses to about 41.8 µM), usual class: inhibitors. 340,000 compounds, 3.4% hits. AID 651820, 2012; active = well fitted inhibition curve with a large enough effect; inconclusive = small, poorly fitted or top-dose-only effect, or another doubt; inactive = no such curve, though single readings can be large or run the other way
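Cells (1,000/well) were plated 4 h before compound, then infected with HCVcc-Cre virus (~0.5 moi). After 44 h further culture, infection was read as luciferase luminescence following a 15 min substrate incubation at room temperature.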
HCMV inh: qHTS Assay for inhibitors of the human cytomegalovirus (HCMV); HFF cells, HCMV-luciferase reporter, 72 h; hits give low values; activity change, negative = inhibition, % at 57.5 µM; 410,000 compounds, 4.5% hits; AID 1259415, 2018; in the data active = activity change below about -60%; inconclusive = no clear call, values can overlap the other calls; inactive = above about -39%
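Cell-based, HFFs, 1000 cells/well, 16 h 37C; cpds in DMSO + HCMV-luc, MOI 1 PFU/cell; 72 h 37C; OneGlo luminescence after 5 min RT; norm. to buffer vs Salinomycin 10uM.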
Each line names hits and unclear results; the compound was inactive in the other large screens; ! = not active in a repeat. This is a sample that favours compounds with a hit; in the whole collection about 7.9% have one here.

CCOC(=O)N1CCC(NC(=S)Nc2ccc3nc(N4CCN(C)CC4)cc(C)c3c2)CC1	Marburg entry inh inconclusive, HCV inhibitor 10µM
CC(=O)c1sc(NC(=O)COc2ccc(C(C)C)c(C)c2)nc1C	HCV inhibitor 2.51µM
COc1cccc(-c2cc(C(=O)Nc3c(C)nn(Cc4ccccc4)c3C)no2)c1	Marburg entry inh inconclusive, HCV inhibitor 10µM, HCMV inh inconclusive
S=C(c1ccc(-c2ccc(Br)cc2)o1)N1CCOCC1	Marburg entry inh inconclusive, HCV inhibitor inconclusive
Cc1cccc(NCc2nnc3n2CCCCC3)c1C	none (no result: Marburg entry inh, HCV inhibitor)
CCCc1c(C)nc2ccccc2c1SCCC#N	HCV inhibitor inconclusive, HCMV inh -85
Cc1ccc(C(=O)CSc2ncnc3sc4c(c23)CCC(C)C4)cc1 (stereo not given)	HCV inhibitor inconclusive, HCMV inh -99
Cn1c(CNC(=O)CSc2n[nH]c(-c3ccccc3)n2)nc2ccccc21	none (no result: Marburg entry inh, HCV inhibitor)
Cc1cnc(NC(=O)CCNC(=O)c2ccccc2Cl)s1	Marburg entry inh inconclusive
Cc1cc(C(=O)CN2C(=O)CN(C)C2=O)c(C)n1-c1cccc(S(=O)(=O)N2CCOCC2)c1	HCV inhibitor inconclusive (no result: Marburg entry inh, LASV entry inh)
N#Cc1ccc(NC(=O)CSc2nc3[nH]c(=O)cc(O)c3s2)cc1	HCMV inh -92 (no result: Marburg entry inh, LASV entry inh)
Cc1ccc(C(=O)N/N=C\c2ccc([N+](=O)[O-])s2)cn1	LASV entry inh inconclusive, FMDV inh inconclusive, HCMV inh inconclusive
O=C(Cc1cccs1)N[C@H]1CC[C@@]23CCCN2C(=O)CCC[C@H]3[C@H]1Cc1ccccc1	none (no result: Marburg entry inh, LASV entry inh, FMDV inh, HCV inhibitor)
CCC1(c2cccc(O)c2)CCCCN(C)C1 (stereo not given)	HCMV inh -68.2 (no result: Marburg entry inh, LASV entry inh)
O=C(Cn1cc(/C=C\[N+](=O)[O-])c2ccccc21)Nc1ccccc1	Marburg entry inh inconclusive, LASV entry inh inconclusive, FMDV inh 13µM, HCV inhibitor inconclusive, HCMV inh inconclusive
CCCC[C@H](CCC(=O)Nc1ccc(C(=O)OCC)cc1)C(=O)O	none (no result: LASV entry inh, FMDV inh, HCV inhibitor, HCMV inh)
COc1ccc(Nc2cc3c(cn2)cc(-c2cccc(F)c2)n3C)cn1	none (no result: Marburg entry inh, LASV entry inh, FMDV inh, HCV inhibitor)
CSCCC(NC(=O)c1ccccc1Br)C(=O)NC(C)CCc1ccccc1 (stereo not given)	LASV entry inh inconclusive (no result: HCV inhibitor)
C=CC[C@@H]1C=CC(O/N=C/C[C@@H]2C=C[C@H](OC(C)=O)[C@@H](COC(C)=O)O2)[C@@H](CO)O1 (stereo not given in full)	none (no result: LASV entry inh, FMDV inh, HCV inhibitor, HCMV inh)
Cc1cccc(/C=N/Nc2ccc3ccccc3n2)c1	FMDV inh 6.31µM, HCV inhibitor inconclusive (no result: Marburg entry inh, LASV entry inh)
COc1ccc2[nH]c3c(c2c1)CCN1C(=O)C(CC(=O)NC/C=C(\C)CCC=C(C)C)C[C@H](C(=O)N2CCOCC2)[C@@]31CCC1CCCC1 (stereo not given in full)	HCV inhibitor 2.5µM (no result: LASV entry inh)
COc1ccc2c(c1)C(=O)N1[C@H]3c4cc(Cl)ccc4OC[C@@H]3[C@H](c3ccccc3)[C@]1(C)C(=O)N2	HCV inhibitor inconclusive, HCMV inh -60 (no result: Marburg entry inh, LASV entry inh)
CCC(=O)Nc1cccc(C(=O)/C=C/c2ccc(F)cc2)c1	Marburg entry inh 15µM, LASV entry inh inconclusive, HCV inhibitor 10µM, HCMV inh -99
Cn1nnnc1Sc1ncnc2scc(Br)c12	FMDV inh 22.4µM, HCMV inh -97.4 (no result: Marburg entry inh, LASV entry inh, HCV inhibitor)
N#Cc1ccccc1NC(=O)C1SC(=Nc2ccccc2)C(C(=O)Nc2ccc(Cl)cc2)=C1N (stereo not given)	LASV entry inh inconclusive, HCV inhibitor 10µM
Cc1ccc(N(Cc2cccs2)C(=O)c2ccccc2)cc1	none (no result: HCV inhibitor)
CCOc1ccc(CCNC(=O)c2c(C)oc3ncn(CC(C)C)c(=O)c23)cc1	none (no result: Marburg entry inh, HCV inhibitor)
FC(F)(F)c1nnc(-c2ccccc2)nc1Sc1ccc(Cl)cc1	Marburg entry inh 14.6µM, LASV entry inh inconclusive, HCV inhibitor inconclusive
CCOC(=O)c1cnc(-n2nc(C)cc2C)nc1NC(C)c1ccccc1 (stereo not given)	HCV inhibitor inconclusive, HCMV inh -97
Cc1ccc2nc(CN3CCN(S(=O)(=O)c4ccccc4)CC3)oc2c1	HCMV inh inconclusive (no result: Marburg entry inh, HCV inhibitor)
CC1(C)C=Cc2cc(-c3coc4cc(O)cc(O)c4c3=O)cc(O)c2O1	HCV inhibitor 11µM, HCMV inh -61 (no result: Marburg entry inh, LASV entry inh)
OCc1ccnc2c(O)cccc12	Marburg entry inh inconclusive, LASV entry inh 4.11µM, HCV inhibitor inconclusive
O=C(NC1CCCC1)c1ccc(Cl)s1	HCMV inh -76.6
CC(=NNc1ccc2ccccc2n1)c1ccccn1	HCMV inh -101.0 (no result: Marburg entry inh, LASV entry inh, FMDV inh, HCV inhibitor)
CCOc1cc(CNCc2ccccc2)ccc1OCc1ccc(Cl)cc1	Marburg entry inh inconclusive, LASV entry inh inconclusive, FMDV inh inconclusive, HCV inhibitor 22.4µM, HCMV inh -84.5
Cc1cccc(C(=O)Nc2ccc3ccccc3c2)c1	HCV inhibitor inconclusive, HCMV inh -102 (no result: Marburg entry inh, LASV entry inh)
CCCCCCN1C(=O)CC[C@@]23C1=NC(C(=O)OC)=C(C(=O)OC)[C@@H]2N(Cc1ccccc1)c1ccccc13	none (no result: LASV entry inh, FMDV inh, HCV inhibitor, HCMV inh)
COc1cc(C)c(CN2CCOc3ccc(C(O)c4cccnc4)cc3C2)cc1C (stereo not given)	none (no result: Marburg entry inh, LASV entry inh, HCV inhibitor, HCMV inh)
OCCNc1nc(Nc2ccccc2)nc2ccccc12	Marburg entry inh inconclusive, HCV inhibitor inconclusive
CCc1ccc(CNC(=O)CCCN2C(=O)c3cccnc3Oc3ccc(Cl)cc32)cc1	none (no result: Marburg entry inh, HCV inhibitor)
CCCCN(Cc1ccco1)C(=O)c1cc2c(=O)[nH]c3ccc(C)cc3c2s1	HCV inhibitor inconclusive, HCMV inh inconclusive (no result: Marburg entry inh, LASV entry inh)
Cc1cc(N/N=C/c2cccc(Br)c2)nc2ccccc12	none
CCN1CCN(c2cc(C)c3cc(NC(=O)CCC(=O)Nc4ccc(OC)c(OC)c4)ccc3n2)CC1	none (no result: Marburg entry inh, LASV entry inh)
COc1ccc(S(=O)(=O)N(CC(=O)NC(C)c2ccccc2)c2ccc(C)cc2)cc1OC (stereo not given)	LASV entry inh inconclusive, FMDV inh inconclusive, HCMV inh -88 (no result: Marburg entry inh, HCV inhibitor)
O=C(c1ccc(CSc2ccc(Cl)cc2)cc1)N1CCCC1	HCV inhibitor inconclusive, HCMV inh -63 (no result: Marburg entry inh, LASV entry inh)
O=C(CNC(=O)c1cccc(Br)c1)N/N=C/c1ccc2c(c1)OCO2	HCMV inh -74.2
Cc1cc(C(=O)N/N=C/c2ccc[nH]2)n[nH]1	HCV inhibitor 1.4µM, HCMV inh inconclusive
CCN1CCN(c2cc(C)c3cc(NC(=O)c4cncc(Br)c4)ccc3n2)CC1	Marburg entry inh inconclusive, HCV inhibitor 5.6µM, HCMV inh inconclusive
COc1cccc(C(C(=O)NC2CCCCC2)N(C(=O)Cc2cccs2)c2ccc(-n3cnnn3)c(OC)c2)c1 (stereo not given)	Marburg entry inh inconclusive, LASV entry inh inconclusive, HCV inhibitor inconclusive
CCN(CC)c1nc(-c2ccccc2)ncc1S(=O)(=O)c1ccc(C)cc1	HCV inhibitor 7.1µM (no result: Marburg entry inh, LASV entry inh)
COc1cc(-c2nc(Cn3nnc(C(=O)Nc4cc(C)cc(C)c4)c3C)c(C)o2)cc(OC)c1OC	Marburg entry inh inconclusive, LASV entry inh inconclusive (no result: HCV inhibitor)
COC(=O)[C@@H]1C[C@]2(OC(=O)c3ccccc3)C=CC(=O)C[C@@H]2N1C(=O)OCc1ccccc1	Marburg entry inh inconclusive, LASV entry inh 7.3µM, FMDV inh 22µM, HCV inhibitor inconclusive, HCMV inh -98
Cc1ccc(C)c(N2CCN(S(=O)(=O)c3cc(-c4cc(C)no4)ccc3C)CC2)c1	none (no result: Marburg entry inh, HCV inhibitor)
CN(c1ccc(OCC(=O)Nc2ccccc2C(=O)O)cc1)S(=O)(=O)c1ccc(Cl)cc1	Marburg entry inh 3.55µM, LASV entry inh 3.16µM, HCMV inh -81.9
CN(C)S(=O)(=O)c1ccc(C(=O)Nc2nc(-c3cccs3)cs2)cc1	FMDV inh inconclusive, HCV inhibitor 10µM, HCMV inh -81 (no result: Marburg entry inh, LASV entry inh)
O=C(NN=Cc1ccc2c(c1)OCO2)c1ccccc1	Marburg entry inh inconclusive, LASV entry inh inconclusive
